Data as given in PubChem BioAssay.
Results filed as inconclusive are left out. The source made the active and inactive calls. Unless noted, the limit is not given here; nearly all actives have AC50 up to about 26 µM.

Assay: viability loss in pontine glioma line – cell-based, SU-DIPG-XIII, MIPE5.0, CellTiter-Glo, qHTS, dose response (AID 1347064; cut-off not given, nearly all actives have AC50 up to about 23 µM;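 also: cells exposed to compound for 48 hours before the viability read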)
Settings: CellTiter-Glo ATP luminescence

Structure (SMILES) | AC50
CN(C)CCCN=c1c2ccccc2n(C)c2[nH]c(=O)n(C)c(=O)c12 | 26.3 µM (active)
O=C(c1ccc(/C=C/c2n[nH]c3ccccc23)cc1)N1CCNCC1 | 8.33 µM (active)
CC/C(=C(/c1ccc(O)cc1)c1ccc(OCCNC)cc1)c1ccccc1 | 9.34 µM (active)

Assay: viability loss in pontine glioma line – cell-based, SU-DIPG-XXV, MIPE5.0, CellTiter-Glo, qHTS, dose response (AID 1347065);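 also: cells exposed to compound for 48 hours before ATP readout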
Settings: CellTiter-Glo ATP luminescence

Structure (SMILES) | AC50 | outcome
C[C@@H]1COC(Nc2ccc3ncnc(Nc4ccc(OCc5nccs5)c(Cl)c4)c3c2)=N1 | 20.9 µM (active) | –
Cc1ccc2nc(NCCN)c3ncc(C)n3c2c1 | 8.33 µM (active) | –
CC(C)c1cnn2c(NCc3ccccc3)cc(NCCCCCCN)nc12 | 18.6 µM (active) | –
CCN(CC)CCCCNc1nc2cc(Cl)c(Cl)cc2nc1-c1ccc(-c2cccs2)s1 | 5.25 µM (active) | –
O=C(c1ccc(/C=C/c2n[nH]c3ccccc23)cc1)N1CCNCC1 | 4.68 µM (active) | –
CCOC(=O)[C@H]1O[C@@H]1C(=O)N[C@@H](CC(C)C)C(=O)NCCC(C)C | – | inactive
C[C@]1(c2nc3c(C(N)=O)cccc3[nH]2)CCCN1 | – | inactive
NC(=O)N1CCC(CC(=O)N2CCC([C@H]3c4ncc(Br)cc4CCc4cc(Cl)cc(Br)c43)CC2)CC1 | 16.6 µM (active) | –
O=C1NCCc2[nH]c(-c3ccncc3)cc21 | 2.09 µM (active) | –
CNC(=O)c1ccc(N2C(=S)N(c3ccc(C#N)c(C(F)(F)F)c3)C(=O)C2(C)C)cc1F | – | inactive
Cn1cncc1[C@@](N)(c1ccc(Cl)cc1)c1ccc2c(c1)c(-c1cccc(Cl)c1)cc(=O)n2C | 16.6 µM (active) | –
O=C(O)c1ccc2c(c1)nc(Nc1cccc(Cl)c1)c1ccncc12 | 4.68 µM (active) | –
